Assay outcomes as filed in PubChem BioAssay.
PTHR1 agonist = qHTS for PTHR1 Agonists: Primary Screen. 0.075% of 410,000 active. Potency, µM (highest dose often 115 µM), for inactives: top-dose activation, most hits filed as activators. Parathyroid hormone/parathyroid hormone-related peptide receptor (Homo sapiens), Q03431. AID 743266, 2014. HEK293 GP2 PTHR1 cells, GloSensor cAMP luminescence, 1 h; further: nearly all actives have a fitted effect of over 55% in size
Target sequence (Q03431 whole entry, looked up): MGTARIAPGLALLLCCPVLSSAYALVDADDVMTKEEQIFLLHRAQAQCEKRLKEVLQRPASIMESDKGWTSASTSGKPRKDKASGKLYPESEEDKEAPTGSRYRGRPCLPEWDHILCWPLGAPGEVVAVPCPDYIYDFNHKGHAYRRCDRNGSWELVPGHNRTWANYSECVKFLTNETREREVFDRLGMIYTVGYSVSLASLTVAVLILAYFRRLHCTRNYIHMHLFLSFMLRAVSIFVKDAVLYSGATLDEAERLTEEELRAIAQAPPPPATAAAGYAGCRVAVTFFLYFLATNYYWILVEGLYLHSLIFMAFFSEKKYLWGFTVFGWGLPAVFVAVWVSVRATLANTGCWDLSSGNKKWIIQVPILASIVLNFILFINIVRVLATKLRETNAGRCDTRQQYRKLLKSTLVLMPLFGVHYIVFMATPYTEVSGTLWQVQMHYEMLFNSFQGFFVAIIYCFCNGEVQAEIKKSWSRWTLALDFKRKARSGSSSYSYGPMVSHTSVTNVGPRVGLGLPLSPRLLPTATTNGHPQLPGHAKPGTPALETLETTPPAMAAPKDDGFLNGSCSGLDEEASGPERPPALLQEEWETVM
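HEK-293-derived GP2 cells expressing PTHR1 and a GloSensor cAMP reporter, 3,000/well, plated overnight, given luciferin plus IBMX (each 0.5 mM as added) for 1 h at 37 °C, then compound for 1 h at 37 °C. Luminescence was read after 15 min at room temperature.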
GLP-1R inv ag = qHTS of GLP-1 Receptor Inverse Agonists (Inhibition Mode); AID 624417, 2012; 1.6% of 410,000 active; Glucagon-like peptide 1 receptor (Homo sapiens), P43220; Potency, µM (series often up to 38.3 µM), without a hit: at the top dose activity change, negative = inhibition, actives largely listed as inhibitors; HEK293 GLP-1R CRE-luciferase, luminescence, 24 h; GLP-1R form is constitutively active; further: on the % scale 0 is the no-effect control and ±100 the full control effect; nearly all actives have a fitted effect of over 55% in size
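Readout was luciferase luminescence, measured 12 min after detection reagent at room temperature. Beforehand, GLP-1R reporter HEK293 cells had sat 12 h, then received compounds for 24 hr at 37 deg C.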
HEK293 tox = qHTS of GLP-1 Receptor Inverse Agonists: Cytotox Screen; HEK293 cAMP-luciferase reporter cells, luminescence, 24 h; Potency, µM (titrated, usually from 38.3 µM), for the others: top-dose activity change, negative = inhibition, usual class: inhibitors; 0.13% of 410,000 active; AID 624418, 2012;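 further: loss of luciferase light is scored as toxicity; on the % scale 0 is the no-effect control and ±100 the full control effect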
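Here, cytotoxicity is scored as loss of luminescence. The MLSMR collection was tested on cells seeded in medium containing 10% Nu serum, with a 24 hr compound exposure preceded by 12 hours of culture.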
GLP1R ag = qHTS of GLP-1 Receptor Agonists; HEK293 GLP-1R CRE-luciferase, luminescence, 4-6 h; cells express a hypersensitive GLP-1R form; Potency, µM (highest dose often 45.6 µM), without a hit: top-dose activation, hits mostly activators; 0.007% of 380,000 active; further: % of control where 0% means no effect
Active calls of the source: *; i = inactive; ? = inconclusive; · = no result shown; [ ] = another dose, or the depositor's remark. An excerpt weighted towards active compounds, which were near 1.7% of everything screened. The call rests on the fitted dose curve; in most records, active means well fitted curve in the direction sought with a large enough effect; inconclusive means small, poorly fitted or top-dose-only effect, or another doubt; inactive means no such curve, though single readings can be large; an effect the other way counts as inactive or inconclusive. Potency means the concentration at half of the fitted maximal effect.

SMILES	PTHR1 agonist	GLP-1R inv ag	HEK293 tox	GLP1R ag
COc1cc2c(cc1Cl)/C(=C\CCN(C)C)c1ccccc1S2	-12.7%	10µM*	?	-17.2%
O=C(NCCS(=O)(=O)N1CCN(c2ccc(F)cc2)CC1)c1cccc(C(F)(F)F)c1	-11.5%	?	3.4%	·
CN(Cc1nc(-c2ccc(Cl)cc2)no1)C(=O)CCN1C(=O)[C@H]2CC=CC[C@H]2C1=O	-29.9%	2µM*	1.1%	3.8%
CCn1c(SCC(=O)c2cc(C)n(C)c2C)nnc1-c1ccccc1	-8.5%	-26.7%	-14.0%	-5.7%
CCCC[C@@H]1CNC(=S)N1CCc1cccc2ccccc12	-25.1%	3.55µM*	-0.5%	20.1%
N#CCc1ccc(OCCCN2CCC(C(O)(c3ccccc3)c3ccccc3)CC2)cc1	-17.9%	?	?	0.2%
CCCCOc1ccc(C(=O)NCCc2sc3nc(-c4ccc(OC)cc4)nn3c2C)cc1	-51.1%	5.9%	1.4%	-1.1%
O=C(c1ccc2c(c1)N(Cc1ccccc1F)C(=O)c1ccccc1S2(=O)=O)N1CCC(Cc2ccccc2)CC1	-3.3%	4.4%	-8.6%	0.7%
O=C(NCc1ccccc1)C(=O)Nc1cccc(C(=O)O)c1	-11.7%	4.47µM*	1.6%	-5.9%
CCC(C)Sc1cccc(-c2nc3cc(C)ccn3c2NC2CCCCC2)c1 (centres undefined)	-83.9%	5.01µM*	?	1.7%
COc1ccccc1C(=O)Nc1ccc2c(c1)nc(CCNC(C)=O)n2C	-0.3%[57.5 µM]	5.2%	-13.4%	-5.8%
CCOc1cccc(-c2cc(C(=O)N3N=C(C)CC3(O)C(F)F)c3ccccc3n2)c1 (centres undefined)	i	11.2µM*	5.9%	11.4%
Cc1ccc(NC(=O)CN2C(=O)CCc3cc(S(=O)(=O)N4CCCCC4)ccc32)cc1N(C)C	i	?	-2.8%	·
CCOC(=O)C(Sc1cc(-c2ccccc2)nc2ncnn12)C(C)=O (centres undefined)	i	?	3.55µM*	0.8%
CC1(C(=O)O)CCC2(C)CCC3(C)C(=CC(=O)[C@@H]4C5(C)CC[C@H](O[C@H]6O[C@H](C(=O)O)C(O)C(O)[C@H]6O[C@@H]6O[C@H](C(=O)O)C(O)C(O)C6O)C(C)(C)[C@@H]5CCC43C)[C@@H]2C1 (some centres undefined)	·	·	·	2.1%
COc1ccccc1C1c2ccc3ccccc3c2Oc2ncn(CCCO)c(=N)c21 (centres undefined)	-5.5%	?	?	14.3%
COc1ccc(-c2cc3ccccc3n2CC(O)CNCCO)cc1 (centres undefined)	-5.8%[57.5 µM]	2.82µM*	-11.7%	-5.5%
CC1=C[C@@H](O)CC(C)(C)[C@@H]1/C=C/C(C)=C/C=C/C(C)=C/C=C/C=C(C)/C=C/C=C(C)/C=C/C1=C(C)C[C@H](O)CC1(C)C	·	·	·	-5.5%
CC1(C)CC(=O)C=C(NCCN2CCN(C(=S)Nc3ccccc3)CC2)C1	-9.4%	6.5%	-1.4%	2.0%
CCCCCN1C(C(=O)c2ccccc2)=C(OC(=O)CC)c2ccccc2S1(=O)=O	-5.9%	12.6µM*	-12.5%	·
N/C(=N\OC(=O)/C=C/c1ccccc1)c1ccc(Cl)cc1	-4.9%	5.1%	11.2µM*	10.8%
CCOc1ccc(NC(=O)Cc2ccc(NC(=O)N3CCCCc4ccccc43)cc2)cc1	i	?	-10.4%	·
CCc1ccc(CNC(=O)Cn2ccc3cc(S(=O)(=O)N4CCCCCC4)ccc32)cc1	-28.5%	?	-3.5%	·
CN(C)c1cccc(C(=O)Nc2nc3ccccc3[nH]2)c1	-92.1%	3.55µM*	1.8%	-4.5%
O=C(c1ccc(N2CCCC2)c([N+](=O)[O-])c1)N1CCc2ccccc2C1	-19.5%	4.47µM*	-34.9%	28.8%
COc1ccc(N(Cc2cccs2)C(=O)COc2ccc([N+](=O)[O-])cc2)cc1	-25.8%	?	3.1%	·
O=C(NC(NC(=S)Nc1ccc(Cl)cc1)C(Cl)(Cl)Cl)c1ccco1 (centres undefined)	-36.5%	3.55µM*	?	-2.0%
O=C(CSc1n[nH]c(-c2ccccn2)n1)Nc1ccccc1F	13.1%	11.2µM*	?	6.7%
CCC(C)NCC(=O)Nc1cc(S(=O)(=O)N(CC)c2ccccc2)ccc1Cl (centres undefined)	i	?	-2.6%	6.4%
